“And” between values parts separate entries of the source, which are not always exact repeats. Equal entries are not always repeated. A number with no mark means an inactive call. Records with an inconclusive call do not appear. Where a call stands in place of a potency, no number is given. The source made the active and inactive calls. Unless noted, calls come from the whole dose curve; as a rule, active = well fitted curve in the direction sought with a large enough effect; inconclusive = small, poorly fitted or top-dose-only effect, or another doubt; inactive = no such curve, though single readings can be large; an effect the other way counts as inactive or inconclusive.
Experiments:
[1] = Cell Viability - N2a (AID 540); conditions: N2a mouse neuroblastoma cell viability; at 92.2 µM (top of the series); note: nearly all actives have a fitted effect of over 45% in size
Method in brief: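 Mouse neuroblastoma N2a cells (1500/well) were preincubated 5 hr at 37 °C, then exposed to compounds for 40 hr at 37 °C in complete medium. Viability was read as intracellular ATP by CellTiter-Glo luminescence; AC50 from Hill fits.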

[2] = target: Cytochrome P450 3A4 (Homo sapiens) (UniProt P08684); assay: qHTS Assay for Inhibitors and Substrates of Cytochrome P450 3A4 (AID 884); note: nearly all actives have a fitted effect of over 50% in size; note: potency is the fitted concentration of half-maximal effect
Method in brief: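 20 nM human CYP3A4 with 25 uM Luciferin-PPXE (at KM) in 200 mM KPO4, preincubated 10 min with compound; NADPH regeneration started a 60 min RT reaction. Luciferin detected by luminescence, normalized to 57 uM ketoconazole as full inhibition.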

[3] = MultiTox-Fluor Cytotoxicity Assay - LYMP1-001 - Dead Cells (AID 946)
Method in brief: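 In this qHTS, 15 uM tetraoctylammonium bromide defined 100% and DMSO defined basal activity. Lymphoblastoid cells (LYMP1-001, 2500 per well) received compound for 16 hr at 37 C before a fluorogenic dead-cell substrate readout at 485/520 nm.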

[4] = Cell Viability - LYMP1-002 - Assay at 16 hr (AID 948)
Method in brief: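 In this qHTS, lymphoblastoid LYMP1-002 cells (human) receive compounds for 16 hr at 37 C. Viability is taken from CellTiter-Glo ATP luminescence, and AC50 derives from standard Hill fits.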

[5] = MultiTox-Fluor Cytotoxicity Assay - LYMP1-003 - Live Cells (AID 962);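 note: cytotoxic hits lower the live-cell protease signal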
Method in brief: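 LYMP1-003 human lymphoblastoid cells (2500/well) in complete medium were preincubated 5 hr at 37 C, then exposed to compounds for 16 hr at 37 C. Live-cell protease cleavage of GF-AFC read by fluorescence (Ex/Em 405/510); AC50 from Hill fits.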

[6] = Cell Viability - LYMP1-003 - Assay at 24 hr (AID 963)
Method in brief: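 Human lymphoblastoid LYMP1-003 cells (2500/well) were rested 5 hr at 37 C, then exposed to compounds in complete medium for 24 hr at 37 C. Cellular ATP was quantified by CellTiter-Glo luminescence, and AC50 values came from Hill fits of concentration-response data.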

[7] = Cell Viability - LYMP1-003 - Assay at 40 hr (AID 964); note: nearly all actives have a fitted effect of over 60% in size
Method in brief: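 Human lymphoblastoid LYMP1-003 cells, 2500/well in complete medium, rested 5 hr at 37 C, then exposed to compounds for 40 hr at 37 C. Viability read as intracellular ATP by CellTiter-Glo luminescence; AC50 from Hill fits of concentration-response data.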

[8] = Cell Viability - LYMP2-003 (AID 965);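 note: cells exposed to compounds for 24 h before reading; nearly all actives have a fitted effect of over 50% in size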; note: potency is the fitted concentration of half-maximal effect
Method in brief: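 qHTS, human lymphoblastoid line, 2500 cells/well, complete medium. 24 h drug, 37 C. ATP-based luminescent readout; Hill-fit AC50.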

[9] = Cell Viability - LYMP2-017 (AID 972); note: nearly all actives have a fitted effect of over 55% in size; note: potency is the fitted concentration of half-maximal effect
Method in brief: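 Human lymphoblastoid cells (2500/well) were seeded in complete medium, held 5 hr at 37 C, then exposed to compounds for 24 hr at 37 C. Intracellular ATP was read by CellTiter-Glo luminescence after 30 min at room temperature, with AC50 values from Hill-equation fits.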

[10] = Cell Viability - LYMP2-025 (AID 976)
Method in brief: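 Human lymphoblastoid LYMP2-025 cells (2500/well) were pre-incubated 5 hr at 37 C, then treated with compounds for 24 hr at 37 C in complete medium. Viability was read as intracellular ATP by CellTiter-Glo luminescence; AC50 from Hill fits.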

[11] = Cell Viability - LYMP2-007 (AID 979);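 note: cells exposed to compound for 24 h before reading; nearly all actives have a fitted effect of over 60% in size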; note: potency is the fitted concentration of half-maximal effect
Method in brief: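 Human lymphoblastoid cells (2500/well) were plated in complete medium, incubated 5 hr at 37 C, then exposed to compounds for 24 hr at 37 C. Intracellular ATP was read by CellTiter-Glo luminescence after 30 min at room temperature; AC50 from Hill fits.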

[12] = Cell Viability - LYMP2-008 (AID 980); note: nearly all actives have a fitted effect of over 60% in size; note: potency is the fitted concentration of half-maximal effect
Method in brief: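 Human lymphoblastoid cells (2500/well) were plated, held 5 hr at 37 C, then exposed to compounds for 24 hr at 37 C in complete medium. Intracellular ATP was read by CellTiter-Glo luminescence; AC50 from Hill-fitted concentration-response.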

[13] = Cell Viability - LYMP2-014 (AID 983); note: nearly all actives have a fitted effect of over 50% in size
Method in brief: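 Human lymphoblastoid cells (2500/well) were pre-incubated 5 hr at 37 C, then exposed to compounds in complete medium for 24 hr at 37 C. Intracellular ATP was read by CellTiter-Glo luminescence after 30 min at room temperature; AC50 from Hill fits.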

[14] = Cell Viability - LYMP1-002 - Assay at 24 hr (AID 993)
Method in brief: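 Human lymphoblastoid LYMP1-002 cells, 2500/well in complete medium, were treated with compounds for 24 h at 37 C; intracellular ATP was read by CellTiter-Glo luminescence. AC50 values came from Hill-equation fits of qHTS concentration-response data.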

[15] = target: Peroxisome proliferator-activated receptor alpha (Homo sapiens) (UniProt Q07869); assay: qHTS assay for small molecule agonists of the peroxisome proliferator-activated receptor alpha (PPARalpha) signaling pathway (AID 651778); conditions: PathHunter PPARalpha complementation, chemiluminescence, 6 h; active compounds read high
Method in brief: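 Cells plated at 2,000/well and held overnight at 37 C, 5% CO2, then compound added by pin tool for 6 hr; after PathHunter detection reagent and 60 min at room temperature, chemiluminescence from enzyme complementation was read.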

[16] = qHTS assay for small molecule agonists of the antioxidant response element (ARE) signaling pathway measured by Nrf2-dependant transcriptional activity (AID 720636; active = well fitted curve in the direction sought with a large enough effect in the repeat runs; an effect the other way counts as inactive or inconclusive;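 note: HepG2 cells with an ARE-driven luciferase reporter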)
Method in brief: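 HepG2 ARE-luc reporter line, 1% dialyzed FBS; 6 hr attachment at 37 C, compound pinned in, 16 hr at 37 C/5% CO2; ONE-Glo, 30 min RT, luminescence read.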

[17] = qHTS assay for small molecule agonists of the antioxidant response element (ARE) signaling pathway measured by Nrf2-dependant transcriptional activity - cell viability counter screen (AID 720653; active = well fitted curve in the direction sought with a large enough effect in the repeat runs; an effect the other way counts as inactive or inconclusive); conditions: ARE-bla HepG2 viability, CellTiter-Glo ATP luminescence, 16 h; active compounds read low
Method in brief: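 ARE-bla HepG2 cells (2,000/well) rested 5 hrs at 37C/5% CO2, then exposed to compounds in DMSO for 16 hrs. Viability was read in the same wells as intracellular ATP by luminescence, 30 min at room temperature after reagent addition.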

[18] = qHTS assay for cell viability of HEK293 cells (AID 743288); conditions: ATP luminescence (CellTiter-Glo), 18 h; max response: active compounds read low; note: nearly all actives have a fitted effect of over 50% in size
Method in brief: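 Luminescent ATP quantitation served as the viability read-out. Cells (parental HEK293, 2,000/well) received compounds after at least 5 h at 37 C and were exposed for 18 h before a 30 min room-temperature reagent step.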

[19] = qHTS assay for cell viability of the p53RE-bla HCT-116 cell line (AID 743292); note: nearly all actives have a fitted effect of over 55% in size
Method in brief: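 Luminescent ATP quantitation (CellTiter-Glo) served as the viability read-out; reagent was added after 16 h compound exposure at 37 C and read after 30 min at room temperature. Cells: p53RE-bla HCT-116, 4,000 per well.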

[20] = Cell Viability - LYMP2-002 (AID 977)
Method in brief: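 Luminescent ATP readout (CellTiter-Glo, 30 min room temperature) after 24 h compound exposure at 37 C of a human lymphoblastoid line, 2500 cells/well. AC50 values derived by standard Hill fitting of qHTS concentration-response data.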

Sequence of Cytochrome P450 3A4 (Homo sapiens) (P08684 whole entry, looked up): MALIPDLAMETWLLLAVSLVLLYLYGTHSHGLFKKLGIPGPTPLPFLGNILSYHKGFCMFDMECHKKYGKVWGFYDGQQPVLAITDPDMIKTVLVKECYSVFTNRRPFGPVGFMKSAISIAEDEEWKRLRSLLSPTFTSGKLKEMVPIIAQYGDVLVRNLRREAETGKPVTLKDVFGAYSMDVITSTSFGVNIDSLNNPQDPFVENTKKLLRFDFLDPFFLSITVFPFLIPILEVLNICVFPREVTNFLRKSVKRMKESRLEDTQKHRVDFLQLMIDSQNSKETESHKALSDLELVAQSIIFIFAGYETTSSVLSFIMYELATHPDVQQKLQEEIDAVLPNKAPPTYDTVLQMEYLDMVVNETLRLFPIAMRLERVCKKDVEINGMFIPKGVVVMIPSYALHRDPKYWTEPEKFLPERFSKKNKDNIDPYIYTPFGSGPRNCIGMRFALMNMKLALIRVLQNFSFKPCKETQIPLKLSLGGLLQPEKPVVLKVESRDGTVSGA
Sequence of Peroxisome proliferator-activated receptor alpha (Homo sapiens) (Q07869 whole entry, looked up): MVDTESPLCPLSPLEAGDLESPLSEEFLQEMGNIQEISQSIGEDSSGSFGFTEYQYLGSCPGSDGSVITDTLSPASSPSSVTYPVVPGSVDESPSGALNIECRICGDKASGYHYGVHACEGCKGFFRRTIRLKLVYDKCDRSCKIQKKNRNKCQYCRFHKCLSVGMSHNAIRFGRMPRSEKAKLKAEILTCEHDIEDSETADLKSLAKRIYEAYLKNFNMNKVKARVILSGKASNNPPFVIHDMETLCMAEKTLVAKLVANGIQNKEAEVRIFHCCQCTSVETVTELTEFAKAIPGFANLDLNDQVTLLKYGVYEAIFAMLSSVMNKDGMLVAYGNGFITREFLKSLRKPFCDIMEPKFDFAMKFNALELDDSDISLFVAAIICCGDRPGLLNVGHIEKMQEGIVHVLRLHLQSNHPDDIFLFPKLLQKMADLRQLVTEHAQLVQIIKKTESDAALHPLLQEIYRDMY

Row | Structure (SMILES) | activity change, negative = cytotoxicity [1] | Potency [2] | Potency [3] | Potency [4] | Potency [5] | Potency [6] | Potency [7] | Potency [8] | Potency [9] | Potency [10] | Potency [11] | Potency [12] | Potency [13] | Potency [14] | max response [15] | outcome [16] | max response [17] | max response [18] | Potency [19] | Potency [20]
1 | OCC(Br)CBr (stereo unspecified) | -8.1% | inactive | inactive | inactive | inactive | inactive | inactive | inactive | inactive | inactive | inactive | inactive | inactive | inactive | -5.97% | inactive | -0.194% | 6.86% | inactive | 
2 | Brc1ccc(Oc2cc(Br)c(Br)cc2Br)c(Br)c1 | -86.7% (active) and -80.4% (active) | inactive | inactive | inactive | inactive | inactive | inactive | inactive | inactive | inactive | inactive | inactive | inactive | inactive | 8.87% and 4.12% and 3.75% | inactive | -1.22% and 3.3% and -21% | -22.3% and -23.6% | inactive | inactive
3 | C=C(C)C#N | 1.28% | inactive | inactive | inactive | inactive | inactive | inactive | inactive |  | inactive | inactive | inactive | inactive | inactive | -3.42% and 0.836% | inactive | -12.2% and -0.888% | -2.82% and -11% | inactive | inactive
4 | Cc1ccc(O)c(C)c1 | 1.99% | inactive | inactive | inactive | inactive | inactive |  | inactive | inactive | inactive | inactive | inactive | inactive | inactive | -1.5% and -1.55% and 1.86% | inactive | -4.5% and -1.52% | -1.16% and -6.96% and -11.5% | inactive | inactive
5 | Cc1cccc(C#N)c1 | -2.18% | inactive | inactive | inactive | inactive | inactive | inactive | inactive | inactive | inactive | inactive | inactive | inactive | inactive | -0.3% | inactive | -8.19% | 0.442% | inactive | inactive
6 | C=CC1CC=CCC1 (stereo unspecified) | 0.971% | inactive | inactive | inactive | inactive | inactive | inactive | inactive | inactive | inactive | inactive | inactive | inactive | inactive | -0.264% and -1.89% | inactive | 1.14% and 1.26% | -5.12% and -6.19% | inactive | inactive
7 | CCOP(=S)(OCC)Oc1ccc([N+](=O)[O-])cc1 |  | 10 µM (active) and 5.01 µM (active) | inactive | inactive | inactive | inactive | inactive | inactive | inactive | inactive | inactive | inactive | inactive | inactive | -0.408% and 4.67% and -3.29% | inactive | -2.59% and 6.4% and 13.8% | 0.0323% and -20.7% and -1.59% | inactive | inactive
8 | CC(C)(OO)c1ccccc1 | 3.56% | inactive | inactive | inactive | inactive | inactive | inactive | 50.1 µM (active) | 50.1 µM (active) | inactive | 31.6 µM (active) | 39.8 µM (active) | inactive | inactive | -1.59% and -0.102% | inactive | -8.73% and -2.9% | -6.54% and -1.29% | inactive | inactive
9 | Oc1ccc(Cl)cc1Cl | -5.05% | inactive | inactive | inactive | inactive | inactive | inactive | inactive | inactive | inactive | inactive | inactive | inactive | inactive | 1.17% and -0.592% | inactive | -19.8% and -1.01% | 3.78% and -2.5% | inactive | inactive
10 | C=CC(=C)C | 4.7% | inactive | inactive | inactive | inactive | inactive | inactive | inactive | inactive | inactive | inactive | inactive | inactive | inactive | 4.78% | inactive | -2.67% | 2.66% | inactive | inactive

Source: PubChem BioAssay (NCATS)
